Compound activity (PubChem)
TAG inh – inhibitors of triacylglycerol accumulation; H9c2 cells, Nile Red lipid (TAG) fluorescence; cells loaded with 200 µM oleic acid; inhibition, % at 12.5 µM; 0.66% of 230,000 active;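 active means pattern-corrected inhibition of lipid staining of at least 50% with the nuclear-stain viability signal not falling by more than 50%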
Efflux pump inh – antifungal efflux pump inhibition, Nile Red retention | S. cerevisiae Candida pump triplex | inhibition, % at 10 µM | 0.44% of 330,000 active;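 active means plate passing quality check with inhibition over a set limit, or well fluorescence over plate mean plus 4 SD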;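 further: Nile Red retained in pooled yeast measured as flow cytometry median fluorescence; higher means more Nile Red kept so more efflux inhibition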
Bfl-1 A1 inh – inhibitors of the anti-apoptotic protein A1, read as caspase activation; MEF A1-2A-BIM cells, Caspase-Glo 3/7 luminescence, 3 h; percent of clofoctol response, vehicle zero; caspase activation, % (concentration not given with the values); 0.066% of 330,000 active; AID 2462;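 active means over half of replicate activation scores above 10%, or exactly half above 10 with the replicate mean above 10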
HSV augment – HSV replication enhancement | HSV replication augmentation in cells, fold increase | maximum fold increase | 0.005% of 220,000 active; in the data active means maximum fold increase above about 1.5; tested in PC3 cells
GC-B act – GC-B (human) receptor activation. P20594. 0.11% of 370,000 active. AID 1920062. activation, % at 10 µM. HEK293-GC-B cells, CNP EC30, cGMP TR-FRET; 0% at EC30 CNP, 100% saturating CNP;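 active means activation at 10 µM reaching about 35% in either raw or pattern-adjusted values, limit read from the data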
NPR1 activator – GC-A (human) enzyme activation. P16066. HEK293 GC-A cells, cGMP TR-FRET, EC30 ANP; 0% at EC30 ANP, 100% saturating ANP. activation, % at 10 µM. 0.14% of 370,000 active. AID 1671463; in the data active means activation above about 40%
Target sequence (P16066 whole entry, looked up): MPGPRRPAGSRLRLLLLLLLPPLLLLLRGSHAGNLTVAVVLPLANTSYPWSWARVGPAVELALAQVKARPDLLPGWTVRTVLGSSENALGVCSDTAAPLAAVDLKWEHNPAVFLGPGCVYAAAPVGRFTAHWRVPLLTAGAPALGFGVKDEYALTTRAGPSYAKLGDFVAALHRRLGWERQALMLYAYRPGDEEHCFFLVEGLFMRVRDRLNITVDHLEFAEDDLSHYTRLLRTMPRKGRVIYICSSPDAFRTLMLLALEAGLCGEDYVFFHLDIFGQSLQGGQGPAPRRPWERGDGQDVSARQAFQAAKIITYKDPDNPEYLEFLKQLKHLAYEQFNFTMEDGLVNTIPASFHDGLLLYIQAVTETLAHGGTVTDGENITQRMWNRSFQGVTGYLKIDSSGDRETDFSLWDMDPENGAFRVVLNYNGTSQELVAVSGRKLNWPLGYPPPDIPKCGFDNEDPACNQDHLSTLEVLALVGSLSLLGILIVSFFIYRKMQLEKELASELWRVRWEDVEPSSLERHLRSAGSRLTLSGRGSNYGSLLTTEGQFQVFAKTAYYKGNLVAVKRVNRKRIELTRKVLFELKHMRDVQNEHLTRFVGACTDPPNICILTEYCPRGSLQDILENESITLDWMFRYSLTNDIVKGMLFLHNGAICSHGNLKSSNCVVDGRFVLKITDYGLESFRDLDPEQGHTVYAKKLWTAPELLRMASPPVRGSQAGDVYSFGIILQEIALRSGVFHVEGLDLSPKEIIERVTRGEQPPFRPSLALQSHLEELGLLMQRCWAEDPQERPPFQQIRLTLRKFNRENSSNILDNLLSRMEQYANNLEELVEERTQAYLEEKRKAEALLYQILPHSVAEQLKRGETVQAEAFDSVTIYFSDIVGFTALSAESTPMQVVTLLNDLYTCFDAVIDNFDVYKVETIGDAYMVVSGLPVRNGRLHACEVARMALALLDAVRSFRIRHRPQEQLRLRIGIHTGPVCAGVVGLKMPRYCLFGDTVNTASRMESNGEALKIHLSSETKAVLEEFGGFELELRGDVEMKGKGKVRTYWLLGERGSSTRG
H9c2 TAG conf – confirmation of triacylglycerol accumulation inhibitors; inhibition, % at 12.5 µM; shares compounds with TAG inh; AID 651629; H9c2 lipid accumulation, Nile Red fluorescence; cells loaded with 200 µM oleic acid; 71% of 990 active;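 active means mean inhibition across replicates of 40% or more; inactive means mean inhibition below 40%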
Each line names hits and unclear results; the compound was inactive in the other large screens (follow-up assays come after a bar, where shown). A selection: hits, their analogues and other compounds. The true share with any hit is near 1%.

COc1ccc(C=NNC(=O)Cc2cc(=O)[nH][nH]2)c(OC)c1	none (no result: TAG inh, Efflux pump inh, Bfl-1 A1 inh, HSV augment)
O=C(O)CCC(=O)CCC(=O)c1ccc(Cl)cc1	none (no result: TAG inh)
CCOc1ccc(CCNC(=O)Cn2c(-c3nonc3N)nc3ccccc32)cc1OCC	TAG inh 56.6 | H9c2 TAG conf inactive
COCCCNC(=O)C[C@H]1C[C@@]2(C(=O)OC)C(=C[C@H](C3CCCC3)O[C@@H]2C)N(Cc2ccc(Cl)cc2Cl)C1=O	none (no result: TAG inh, Efflux pump inh, Bfl-1 A1 inh, HSV augment)
NC1=NC[C@H](Cc2ccccc2)N1CCc1cc(C(F)(F)F)cc(C(F)(F)F)c1	TAG inh 55 | H9c2 TAG conf 46
NC(=O)NOCc1ccccc1	none
NC(=O)c1ccc(NC(=O)CSc2nnc(-c3ccccc3)n2-c2ccccc2)cc1	none (no result: TAG inh, Efflux pump inh, Bfl-1 A1 inh, HSV augment)
CN(C)CC(O)c1ccc(C=Cc2ccc(Cl)cc2)cc1 (centres undefined)	TAG inh 73 (no result: Efflux pump inh, Bfl-1 A1 inh, HSV augment) | H9c2 TAG conf 44
Cc1cccc(NC(=O)c2nc[nH]c2C(=O)NCCCCCCNC(=O)c2[nH]cnc2C(=O)Nc2cccc(C)c2)c1	TAG inh 76 (no result: HSV augment) | H9c2 TAG conf inactive
CCOC(=O)c1sc(=S)n(-c2ccc(OC)cc2)c1C	none
COC(=O)[C@@]1(Cc2ccc(OC)cc2)[C@@H]2C(=CC(=O)[C@H]2CC(=O)C(=O)N2CCCC2)CN1C(=O)c1ccccc1	TAG inh 53.1 (no result: GC-B act, NPR1 activator) | H9c2 TAG conf 54.6
COc1ccc(S[C@]2(C(=O)N3CCN(c4ncccn4)CC3)CC(=O)N(C(=O)Nc3ccc(C)c(Cl)c3)[C@@H]2c2ccc(OC)cc2)cc1	none (no result: TAG inh, Efflux pump inh, Bfl-1 A1 inh, HSV augment)
CC(=O)c1ccc(-c2cc(C(C)=O)c3n(c2=O)CCC3)cc1	none (no result: TAG inh, Efflux pump inh, Bfl-1 A1 inh, HSV augment)
Cc1cc(N2CCOCC2)nc2ccc(NC(=O)C3CCC(C)CC3)cc12 (centres undefined)	TAG inh 54 | H9c2 TAG conf inactive
CCN1CCN(c2cc(C)c3cc(NC(=O)c4ccc(Br)o4)ccc3n2)CC1	TAG inh 58 | H9c2 TAG conf inactive
Cc1ccc(-c2cc(NC(=O)CCl)n(-c3ccccc3)n2)cc1	none (no result: HSV augment)
COc1ccc(C(=O)Nc2ccc(Cl)cc2C(=O)NCc2ccco2)cc1	TAG inh 61 | H9c2 TAG conf 73
Cc1nn(-c2ccccc2)c2nc(-c3ccccc3)cc(C(=O)N3CCOCC3)c12	none
COc1ccc(-c2sc3ccc(N4CCOCC4)cc3c2C#CC(C)(C)O)cc1	TAG inh 63.7 (no result: HSV augment) | H9c2 TAG conf 52.9
CCc1ccc(/C=N/NC(=O)c2cc(C3CC3)nc3ccc(Br)cc23)s1	TAG inh 60.4 | H9c2 TAG conf 40.4
CCCCN(C(=O)C1CCCC1)c1c(N)n(Cc2ccccc2)c(=O)[nH]c1=O	none (no result: HSV augment)
c1ccc(C2Nc3ccccc3-c3nc4ccccc4n32)nc1 (centres undefined)	TAG inh 55 | H9c2 TAG conf inactive
COc1cccc(/C=N/Nc2ncccc2[N+](=O)[O-])c1OC	none
CCC(C)Nc1nc(-c2cccc(OC)c2O)nc2ccccc12 (centres undefined)	TAG inh 57 | H9c2 TAG conf 44
CCS(=O)(=O)c1ncc(Cl)c(C(=O)Nc2ccc(C)cc2)n1	Bfl-1 A1 inh inconclusive (no result: TAG inh, HSV augment)
O=C(O)CC1(CC(=O)Nc2cc(C(F)(F)F)cc(C(F)(F)F)c2)CCCCC1	TAG inh 94 | H9c2 TAG conf inactive
Nn1c(SCC(=O)Nc2ccccc2-c2ccccc2)nnc1-c1cc(-c2ccc(Cl)cc2)n[nH]1	none (no result: TAG inh, Efflux pump inh, Bfl-1 A1 inh, HSV augment)
CCOC(=O)c1[nH]c(C)c(C(=O)OC(C)C(=O)Nc2ncc(Cl)cc2Cl)c1C (centres undefined)	TAG inh 57 | H9c2 TAG conf inactive
COc1ccc2c(c1)[nH]c1c(=O)n(/N=C/C3C(C)C=C(C)CC3C)c(=O)[nH]c12 (centres undefined)	TAG inh 85 | H9c2 TAG conf inactive
CC(C)(C)NC(=O)C[C@H]1C[C@H](C(=O)N2CCCCC2)[C@@]2(CCc3ccccc3)c3[nH]c4ccc(Cl)cc4c3CCN2C1=O	TAG inh 61.7 (no result: Bfl-1 A1 inh, HSV augment) | H9c2 TAG conf 44.9
Cc1ccc(CN(C(=O)c2csnn2)C(C(=O)NC2CCCC2)c2ccc(C)o2)cc1 (centres undefined)	TAG inh 51 | H9c2 TAG conf 42
O=C(Nc1ccc(F)cc1)OCc1cn(Cc2cc(F)ccc2F)nn1	none (no result: TAG inh, Efflux pump inh, Bfl-1 A1 inh, HSV augment)
CCOCC(=O)NC1CCc2cc(OC)c(OC)c(OC)c2-c2ccc(SC)c(=O)cc21 (centres undefined)	TAG inh 54 (no result: Efflux pump inh, Bfl-1 A1 inh, HSV augment) | H9c2 TAG conf inactive
O=C(CSc1nnc(-c2ccco2)n1-c1ccc(Cl)cc1)Nc1cccc2ccccc12	none (no result: TAG inh, Efflux pump inh, Bfl-1 A1 inh, HSV augment)
COc1ccc(CCNC(=O)CN2CCN(Cc3ccccc3F)C2=O)cc1OC	none
Cc1cc(C)cc(NC(=O)CSc2nnc(-c3ccncc3)o2)c1	none (no result: HSV augment)
CN(C)CCCNC(=O)CC1C[C@H](C(=O)N2CCCCC2)[C@@]2(CCc3ccccc3)c3[nH]c4ccccc4c3CCN2C1=O (some centres undefined)	TAG inh 53 (no result: HSV augment) | H9c2 TAG conf 48
CSc1cc(-c2ccccc2)n(Cc2c(Cl)cccc2Cl)c(=O)c1C#N	TAG inh 58.0 | H9c2 TAG conf 68.0
COc1ccc(-c2cc(C(F)F)n3ncc(C(=O)Nc4cccc(S(=O)(=O)N5CCOCC5)c4)c3n2)cc1	TAG inh 58 | H9c2 TAG conf 50
CCC(=O)N1CCC2(CC1)Oc1ccc(F)cc1C(=O)C21CC(c2cccnc2)=NO1 (centres undefined)	none
CN1C(=O)c2ccccc2C(C(=O)O)C1c1cccc(Cl)c1 (centres undefined)	none (no result: TAG inh)
CCOC(=O)[C@]12CCCC=C1N(CCCOC)C(=O)[C@@H]2CC(=O)NCC1CCCCC1	none (no result: TAG inh, Efflux pump inh, Bfl-1 A1 inh, HSV augment)
COC(=O)C[C@@H]1CC[C@H]2[C@@H](COc3ccc(NC(=O)Nc4ccccc4)cc3C(=O)N2C)O1	none (no result: TAG inh, Efflux pump inh, Bfl-1 A1 inh, HSV augment)
CCn1c(Cc2cccs2)nnc1SCC(=O)Nc1ccc(Cl)cc1C	none (no result: TAG inh, Efflux pump inh, Bfl-1 A1 inh, HSV augment)
O=C(NCc1ccc(Cl)cc1)C1CCCN(c2ncccn2)C1 (centres undefined)	none (no result: TAG inh, Efflux pump inh, Bfl-1 A1 inh, HSV augment)
CCOC(=O)[C@]12CCCCC/C=C\1N(CCc1ccc(Cl)cc1)C(=O)[C@H]2CC(=O)NCc1ccc(OC)c(OC)c1	none (no result: TAG inh, Efflux pump inh, Bfl-1 A1 inh, HSV augment)
O=C(CC1C[C@H](C(=O)N2CCCCC2)[C@@]2(CCc3ccccc3)c3[nH]c4ccccc4c3CCN2C1=O)NCc1cccc(C(F)(F)F)c1 (some centres undefined)	TAG inh 91.0 (no result: HSV augment) | H9c2 TAG conf 88.0
CCc1nnc(NS(=O)(=O)c2ccc(NC(=O)c3ccc([N+](=O)[O-])s3)cc2)s1	TAG inh 67 (no result: Efflux pump inh, Bfl-1 A1 inh, HSV augment) | H9c2 TAG conf inactive
